Screening data from PubChem.
proKLK7 act = proKLK7 zymogen activators, primary screen, biochemical, fluorescence intensity | Kallikrein-7 (Homo sapiens), P49862 | purified proKLK7, EDANS-DABCYL substrate fluorescence; 100% is mature enzyme control, 0% vehicle | activation, % at 7 µM | hit rate 0.9% among 370,000 | AID 652039, 2013;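 active = activation above the mean of all tested compounds plus 3 SD, computed per campaign excluding outliers beyond control limits, cut at about 13% in these data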
Target sequence (P49862 whole entry, looked up): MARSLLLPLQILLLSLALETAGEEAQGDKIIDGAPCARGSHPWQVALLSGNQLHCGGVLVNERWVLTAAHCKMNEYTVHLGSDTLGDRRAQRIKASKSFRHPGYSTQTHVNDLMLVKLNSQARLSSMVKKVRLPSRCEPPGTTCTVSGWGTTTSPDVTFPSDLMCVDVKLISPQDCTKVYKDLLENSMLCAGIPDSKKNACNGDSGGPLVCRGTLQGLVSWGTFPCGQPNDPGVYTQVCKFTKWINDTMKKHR
rRNA inh HTS = reduced GFP signal of wild-type E. coli, primary screen, bacterial rRNA inhibitor project, GFP/RFP fluorescence, OD600, single point; GFP signal change (wild-type ribosome), % (test concentration not listed); E. coli WT GFP vs humanized-ribosome RFP mutants, 24 h; stronger effect = lower value; DMSO median 0, no signal -100; hit rate 1.6% among 350,000;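 active = significant combined selectivity score with lowered wild-type GFP, culture density cut under 30%, mutant RFP and density less affected; inactive = any of these conditions unmet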
FGF22 binding = binders of human FGF22 protein, primary screen, FGF22 synaptogenesis inhibitor project, biophysical, thermal shift, single point; AID 651658, 2012; hit rate 1.5% among 340,000; recombinant FGF22 thermal shift, SYPRO orange fluorescence; percent of sucrose octasulfate shift, DMSO zero; activity (Tm shift, normalised), % at 9.99 µM; Fibroblast growth factor 22 (Homo sapiens), Q9HCT0;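 active = mean Tm shift, scaled 0 neutral to 100 positive control, at about 1.3% or above, every replicate too, limit read from the data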
Target sequence (Q9HCT0 whole entry, looked up): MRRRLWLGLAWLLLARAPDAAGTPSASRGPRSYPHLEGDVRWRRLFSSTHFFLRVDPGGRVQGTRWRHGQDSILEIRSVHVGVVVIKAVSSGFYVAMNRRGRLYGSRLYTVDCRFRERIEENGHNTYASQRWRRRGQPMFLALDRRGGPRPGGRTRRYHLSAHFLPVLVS
ADAM17 inh = ADAM17 inhibitors, primary screen, biochemical, QFRET; hit rate 0.83% among 370,000; AID 720648, 2013; Disintegrin and metalloproteinase domain-containing protein 17 (Homo sapiens), P78536; recombinant ADAM17, EDANS/DABCYL FRET peptide cleavage; inhibition, % at 6.95 µM;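 active = inhibition above the mean of compounds lying between control limits plus 3 SD, set per campaign, cut at about 8.5% in these data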
ADAM10 inh = human ADAM10 inhibitors, primary screen, biochemical, QFRET, HTS; Disintegrin and metalloproteinase domain-containing protein 10 (Homo sapiens), O14672; recombinant ADAM10, EDANS/DABCYL FRET peptide cleavage, 3 h; inhibition, % at 7 µM; hit rate 0.62% among 370,000; AID 720582, 2013;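 active = inhibition above a per-campaign cutoff equal to the mean of compounds falling between control-based bounds plus 3 SD, cut at about 20% in these data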
Hits are given with their value; n = inactive; x = no result shown. Most compounds without a hit are left out; they make up all but 3.8% or so of the library.

SMILES | proKLK7 act | rRNA inh HTS | FGF22 binding | ADAM17 inh | ADAM10 inh
C[C@@H]1CN([C@H](C)CO)C(=O)c2cccc(NS(=O)(=O)c3cccs3)c2O[C@@H]1CN(C)S(=O)(=O)c1ccccc1 | x | n | n | x | x
COC(=O)C1=C(C)N(Cc2ccccc2)C(=NCc2ccccc2)N[C@H]1c1cccc(F)c1 | n | n | 45 | n | n
CCCC(=O)N1CCN(c2nc3c(OC)ccc(Cl)c3s2)CC1 | n | -36 | n | n | n
Cc1cccc(N2CCN(C(=O)NC3CCCCC3)CC2C)c1 (stereo unspecified) | n | n | n | n | n
COc1ccc(CN(C)C[C@@H]2Oc3c(NS(C)(=O)=O)cccc3C(=O)N([C@H](C)CO)C[C@@H]2C)cc1 | x | n | n | x | x
CCn1ccnc1CN1CCC(CO)(CCOc2ccccc2)CC1 | n | n | x | n | n
CC(C)N1C(=O)CCN(C=O)c2ccccc21 | n | n | 43 | n | n
CCC/C(O)=C1\C(=O)CCCC1=NCCc1ccc(OCC)c(OCC)c1 | n | n | n | n | n
O=C(NCCCN1CCOCC1)c1cc(-c2ccc(F)cc2)nc2ccccc12 | n | n | n | n | n
CN=c1scc(C)n1/N=C/c1ccc(O)c(O)c1O | n | x | x | n | n
Cc1cc(F)ccc1S(=O)(=O)Nc1ccccc1C(=O)NCc1cccnc1 | n | -23.6 | n | n | n
Cc1cc(C)c2c(N)c(C(=O)NNC(=O)c3ccccc3)sc2n1 | n | n | n | n | n
CNC[C@@H]1OCCCC[C@H](C)Oc2ccc(NC(=O)CCC(F)(F)F)cc2C(=O)N([C@H](C)CO)C[C@@H]1C | x | n | x | x | x
Cc1cccc(CN2C(=O)c3ccccc3Sc3ccc(C(=O)O)cc32)c1 | n | -21 | n | n | n
S=C(Nc1ccc(Cl)c(Cl)c1)NC1CCN(Cc2ccccc2)CC1 | n | x | x | n | 19.8
CC(C)N(C(=S)NC1CC2CCC1C2)c1ccccc1 (stereo unspecified) | n | n | 44 | n | n
COc1ccc(C2=NS(=O)(=O)N(C)C(C(=O)N(C)Cc3ccccc3)=C2)cc1OC | n | -20 | n | n | n
COc1ccc(/C=C2\CCc3ccccc3C2=O)cc1CN1CCOCC1 | n | -29.5 | n | n | n
Cc1[nH]c2ccccc2c1C(=O)NS(=O)(=O)Nc1ccccc1 | n | n | 43 | n | n
Cc1ccc(S(=O)(=O)Nc2ccc(NC(=O)c3c(F)c(F)c(F)c(F)c3F)cc2)cc1 | n | -25.6 | n | n | n
O=C(NC1=NN(c2ccccc2)CC1)Nc1ccccc1F | n | -32.4 | n | n | n
CCCCNc1ncnc2c1cnn2Cc1ccc(Cl)cc1 | n | n | n | n | n
CCCC(=O)Nc1sc(Cc2ccccc2)c(C)c1C(N)=O | n | -24 | n | n | n
Cc1cc2oc(C(=O)Nc3ccc(S(N)(=O)=O)cc3)c(C)c2cc1Cl | n | n | 43 | n | n
Cc1cc(/C=C2\SC(=S)NC2=O)c(C)n1-c1ccccc1 | n | n | n | n | n
SMILES | proKLK7 act | rRNA inh HTS | FGF22 binding | ADAM17 inh | ADAM10 inh
O=S(=O)(c1ccc(OCC2CO2)cc1)c1ccc(OCC2CO2)cc1 (stereo unspecified) | n | n | 43.5 | n | n
Cc1ccc(C)c(NC(=O)C(=O)NCCc2c[nH]c3ccccc23)c1 | n | -21 | n | n | n
C[C@@H]1CCCCO[C@@H](CN(C)Cc2ccc(C(=O)Nc3ccccc3N)cc2)[C@@H](C)CN([C@H](C)CO)C(=O)c2cc(NS(=O)(=O)c3cn(C)cn3)ccc2O1 | x | n | n | x | x
C[C@@H]1CN([C@@H](C)CO)C(=O)c2cc(NS(=O)(=O)c3ccc(F)cc3)ccc2O[C@@H](C)CCCCO[C@@H]1CN(C)C(=O)Nc1cccc2ccccc12 | x | n | x | x | x
C[C@@H]1CCCCO[C@H](CN(C)Cc2ccncc2)[C@@H](C)CN([C@@H](C)CO)C(=O)c2cc(NC(=O)Nc3ccccc3)ccc2O1 | x | n | n | x | x
COCC(=O)Nc1ccc2c(c1)C(=O)N(C)[C@@H]1CC[C@H](CC(=O)OC)O[C@H]1CO2 | x | n | n | x | x
CN=c1scc(-c2cccs2)n1/N=C/c1ccc(O)c(O)c1O | n | n | 43.0 | n | n
CN1CCN(C(=O)C[C@@H]2CC[C@H]3[C@@H](COc4ccc(NC(=O)C5CCCCC5)cc4C(=O)N3C)O2)CC1 | x | n | n | x | x
COc1cccc(S(=O)(=O)N2CCC3(CC2)CN[C@H](CO)c2[nH]c4cc(OC)ccc4c23)c1 | x | n | x | x | x
O=C(O)CSc1nnc(-c2ccncc2)n1-c1ccc(Cl)cc1 | n | x | x | n | n
O=C(O)c1ccc(N/N=C/c2cn(Cc3ccccc3F)c3ccccc23)cc1 | n | -35 | n | n | n
CC(C)Oc1ccc(S(=O)(=O)N2CCCCC2)cc1NC(=O)C1CCCC1 | n | x | n | n | n
COc1ccc(CN2CCC(CNC(=O)Nc3ccccc3)CC2)cc1 | n | x | x | n | n
CC(=O)Nc1ccc(C(=O)N2CCCCC2c2cc(C(=O)Nc3cccc4c3CCCC4)no2)cc1 (stereo unspecified) | n | n | n | n | n
O=C(Cc1cccnc1)N1CC(=O)N2[C@H](CO)[C@@H](c3ccc(-c4cccc(F)c4)cc3)[C@H]2C1 | x | n | x | x | x
COc1ccc(-c2cc(C(F)F)n3ncc(C(=O)Nc4c(C)n(C)n(-c5ccccc5)c4=O)c3n2)cc1 | n | n | n | n | n
CCN(C(=O)CSc1nnc(-c2ccc(F)cc2)n1C)C1CCS(=O)(=O)C1 (stereo unspecified) | n | n | 43.0 | n | n
COc1ccc(-n2c(-c3ccc(Cl)cc3)c[n+]3c2CCCCC3)cc1 | n | -32 | x | n | n
COc1cccc2sc(N(CCN(C)C)C(=O)c3ccc4c(c3)CCCC4)nc12 | n | -30 | n | n | n
COc1cc(OC)c(C2=NOC(C(=O)N3CCN(C(=O)c4ccco4)CC3)C2)cc1Cl (stereo unspecified) | n | n | n | n | n
O=C(O)CC/C(=C\c1ccc(N2CCCC2)c([N+](=O)[O-])c1)c1nc2ccccc2s1 | n | -39.8 | n | n | n
CSc1ccccc1NC(=O)c1cc2c(=O)n3ccccc3nc2s1 | n | n | n | n | n
O=C(Cn1nnc(-c2cccs2)n1)NCc1cccs1 | n | n | 43.2 | n | n
Cc1ccc(Oc2ccc(S(=O)(=O)NCC(C)(C)N3CCOCC3)cc2)cc1 | n | n | n | n | n
COc1ccc(CCC(=O)O)c(C(CC(=O)O)C(=O)O)c1OS(=O)(=O)c1ccc(C)cc1 (stereo unspecified) | n | n | 1.6 | n | n
SMILES | proKLK7 act | rRNA inh HTS | FGF22 binding | ADAM17 inh | ADAM10 inh
Cc1ccccc1/C=C/C(=O)N1CCOCC1 | n | n | 43 | n | n
COc1ccc(-n2nc(C(=O)NCC(=O)NCC3COc4ccccc4O3)c3ccccc3c2=O)cc1OC (stereo unspecified) | n | n | x | n | n
Cc1[nH]n(-c2ccccc2)c(=O)c1C(c1cccc([N+](=O)[O-])c1)c1c(C)[nH]n(-c2ccccc2)c1=O | n | -45.5 | n | n | n
CCOC(=O)C1CCCN(C(=O)c2ccc3c(c2)OCCO3)C1 (stereo unspecified) | n | n | n | n | n
Cc1onc(-c2c(Cl)cccc2Cl)c1C(=O)Nc1ccc(C(N)=O)cc1 | n | x | n | n | n
CCCCCCn1cc(C(=O)OCC)c(=O)c2cc(F)c(F)cc21 | n | n | n | n | n
Cc1cc(C)c(NC(=O)c2ccccc2C(=O)c2ccccc2)c(C)c1 | n | n | 43 | n | n
CC(=O)N1C[C@@H]2C(c3ccc(Br)cc3)[C@H](C1)N2CC(F)(F)F (stereo partly specified) | x | n | x | x | x
